Drawing on PubChem BioAssay AID602250 (The Scripps Research Institute Molecular Screening Center, 2012), this text covers inhibition for 92 compounds.

The structures appear in SMILES notation. In all, about 360,000 compounds went through this assay and about 2,200 (0.61%) were called active. Shown is part of a subset that was picked to be rich in actives. Values without a mark were called inactive.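 Rule for the calls: active = inhibition above a per-plate cutoff, the plate's mean sample inhibition plus 3 SD (cut at about 24% in these data); inactive = the rest.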

This assay can be described thus: nonselective inhibitors of ATP calcium response in CHO-K1, primary screen, counter-screen for M1 antagonist project, cell-based, Fluo-8 calcium fluorescence, full deck, 1536-well (AID 602250).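 Note: 0% = DMSO plus EC80 ATP and 100% = DMSO alone without ATP.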 Particulars: CHO-K1 parental, ATP-induced calcium, Fluo-8 fluorescence; at 3 µM; hits give high values. Background: Counterscreens check selectivity or assay interference.
The inhibition is the drop in the measured response relative to a control, in per cent. Regarding `COc1ccccc1C(=O)NC(CCSC)C(=O)N1CCN(C/C=C/c2ccccc2)CC1` (configuration not stated), the inhibition is -0.28%. The same measure for `O=C(C1CCCO1)N1CCN(S(=O)(=O)c2ccc(Br)cc2)CC1` (configuration not stated): 5.99%; for `COc1ccc(Cl)cc1NC(=O)CN(C)C(=O)c1cn(-c2ccccc2)nc1-c1cccs1`: -12.4%.

As to `O=C(COc1ccc(F)cc1)N(CC1=CCS(=O)(=O)C1)c1ccccc1`, the inhibition is -14.8%. The same measure for `CC(=O)c1ccc(NC(=O)C2CCCN2S(=O)(=O)c2cccs2)cc1` (configuration not stated): 24% (active); for `COc1cc(C(=O)NCCOC(=O)c2cccc(N(C)C)c2)cc(OC)c1OC`: -4.91%.

For `CN(C(=O)CSc1nnc(-c2n[nH]c3ccccc23)o1)c1ccccc1`, the inhibition was -5.61%. Take `CCCc1ccc(-c2c(C)sc(NC(=O)c3ccnn3C)c2C#N)cc1`: the inhibition was 29.1% (active). As to `COc1ccc(S(=O)(=O)NC2(C(F)(F)F)N=C3SCCN3C2=O)cc1` (configuration not stated), the inhibition is 6.7%. Consider `N#CC1(Nc2ccc(-c3ccc(Cl)cc3)cc2)CCCC1`, for which the inhibition was -8.66%. On to `FC(F)(F)COc1nc(N2CCCCC2)nc(N2CCNCC2)n1`, for which the inhibition is -9.46%. For `NS(=O)(=O)c1ccc(NC(=O)COC(=O)c2c3c(nc4ccccc24)/C(=C\c2ccc4c(c2)OCO4)CCC3)cc1`, the inhibition is 26.9% (active).

As to `O=C(O)/C=C/c1ccc(S(=O)(=O)N2CCCCCC2)cc1`, the inhibition was -2.18%. Then `Cc1ccc(OS(=O)(=O)c2ccc(-c3csc(C)n3)s2)c(C)c1`, with -12%; and `O=c1[nH]c(=O)n(Cc2ccco2)c2c1C(C(F)(F)F)(C(F)(F)F)N=C(c1ccco1)N2`, with 30.1% (active). Take `COc1cc(/C=C(\C#N)C(=O)Nc2ccc3ccccc3c2)c([N+](=O)[O-])cc1OC`: the inhibition was 0.2%. `Cc1ccc(S(=O)(=O)N2C[C@]3(O)C[C@@H]4C(=O)N(c5ccccc5)C(=O)[C@@H]4C[C@]3(OC(=O)NC3CC3)C2)cc1`: the inhibition is -3.35%. On to `O=C(C1CC1)N1N=C2CCCCC2C1(O)C(F)(F)F` (configuration not stated), for which the inhibition is 3.71%.

Turning to `COc1ccc(-c2nn(-c3ccccc3)cc2C(=O)Nc2nccs2)cc1OC`, the inhibition was 33.9% (active). Regarding `CCc1nnc(NC(=O)CSCc2cc(=O)n3cc(C)sc3n2)s1`, the inhibition was -12.4%. Turning to `C=CCNC(=O)/C=C/c1ccc(C(C)C)cc1`, the inhibition was -7.72%. Regarding `COc1ccc(C(=O)C2CCCN(C(=O)c3cc(C)on3)C2)cc1F` (configuration not stated), the inhibition was -2.55%. `O=[N+]([O-])c1ccc2c(c1)C(O)n1nc(-c3ccccc3)nc1S2` (configuration not stated): the inhibition was -21.9%.

Regarding `COC(=O)c1ccccc1NC(=O)CN(Cc1ccc(Cl)cc1)S(C)(=O)=O`, the inhibition was -17.4%. On to `CCOc1ccc(NC(=S)N2CCC(N(C)CC3CCCO3)CC2)cc1` (configuration not stated), for which the inhibition is -7.23%. On to `Cn1nccc1C(=O)NC1CCCc2c1cnn2-c1ccc(F)cc1F` (configuration not stated), for which the inhibition was 28.7% (active). Turning to `O=C(Nc1cccc(Cl)c1)Nc1ccccc1NS(=O)(=O)c1cccs1`, the inhibition is 36.7% (active). For `CCCN(C(=O)CSc1nnnn1C)c1c(N)n(Cc2ccccc2)c(=O)[nH]c1=O`, the inhibition was 4.6%. For the compound `COc1cc(-c2nnc(Cn3cc(C(F)(F)F)ccc3=O)o2)cc(OC)c1OC`, the inhibition was 27.6% (active).

With `COc1ccc(S(=O)(=O)N2CCCCC2)cc1NC(=O)COc1ccccc1`, the inhibition is -8.54%. `CCn1ccnc1CN(C)C(=O)c1cc(COc2ccc(Cl)cc2OC)on1`: the inhibition is -6.33%.

In the case of `C=CCNC(=S)NNc1ncnc2sc3c(c12)CC(C)(C)OC3`, the inhibition is -3.73%. As for `CC(=O)c1ccc(NC(=O)CCNS(=O)(=O)c2cc(Br)cnc2N)cc1`, the inhibition was 0.07%. Regarding `O=C(c1ccc(F)cc1)N1CCC(n2nnc3ccccc32)CC1`, the inhibition is 5.53%.

For `Cc1cccc(OCC(O)Cn2c(=N)n(CCN3CCOCC3)c3ccccc32)c1` (configuration not stated), the inhibition is -12.8%. Turning to `CCN1CCN(C2CCCCC2NS(=O)(=O)c2ccc(Cl)cc2)CC1` (configuration not stated), the inhibition is -7.77%.

`c1ccc2c(c1)OCC(CNc1ncnc3nc[nH]c13)O2` (configuration not stated): the inhibition is 44.4% (active). Turning to `CC(C)OCCCNc1ncnc2c1[nH]c1ccc(F)cc12`, the inhibition is 26.5% (active). Consider `Nc1c(N(Cc2ccco2)C(=O)c2cccc(F)c2)c(=O)[nH]c(=O)n1Cc1ccccc1`, for which the inhibition is 0.73%. `NC(=O)c1ccc(NC(=O)COC(=O)C(Cc2ccccc2)NC(=O)c2ccccc2)cc1` (configuration not stated): the inhibition is 18.1%. On to `CC(=O)Nc1ccc(S(=O)(=O)N2CCN(C(=O)c3ccccc3F)CC2)cc1`, for which the inhibition is 0.99%.

`CC(C)(C)OC(=O)C[C@@H]1C/C=C\C[C@@H](CC(=O)NCCO)C(=O)N[C@H](Cc2c[nH]c3ccccc23)COC1=O`: the inhibition was -11.8%. With `Cn1c(SCC(=O)NC2CCCCC2)nnc1-c1ccc(N)cc1`, the inhibition is 3.52%. Take `COc1ccc(NS(=O)(=O)c2ccc(N3CCN(CCO)CC3)c([N+](=O)[O-])c2)cc1`: the inhibition was 4.94%. Consider `CC(C)Oc1ccc(S(=O)(=O)N2CCOCC2)cc1NC(=O)C1CSC2(C)CCC(=O)N12` (configuration not stated), for which the inhibition was 0.94%. For the compound `CCN1N=C(c2ccccc2)CCC1=O`, the inhibition is -1.49%. Then `O=C(Nc1ccc(-n2cccn2)cc1)C1CCN(Cc2ccsc2)CC1`, with 9.41%; and `COC(=O)c1nc(NC(=O)c2ccc(F)cc2)n[nH]1`, with -11.8%.

As to `O=C(COC(=O)c1ccc(F)cc1)NCC1COc2ccccc2O1` (configuration not stated), the inhibition was -5.85%.

With `COc1ccc2cc(C(=O)NCC3CCCO3)[nH]c2c1` (configuration not stated), the inhibition is -13.7%. On to `CCOC(=O)C1CCN(C(=O)c2ccc3c(=O)n4nc(Nc5ccccc5CC)sc4nc3c2)CC1`, for which the inhibition is -9.89%. Consider `CN(C)c1ccc(/C=C2\NC(=S)N(Cc3ccccc3)C2=O)cc1`, for which the inhibition is 53.4% (active). In the case of `O=c1cc(CN2CCN(S(=O)(=O)/C=C/c3ccccc3)CC2)c2ccc(O)cc2o1`, the inhibition was 6.97%.

Turning to `O=C1OC(Cc2ccccc2)C(c2ccccc2)C1=O` (configuration not stated), the inhibition is -2.69%. Then `Cc1cc(=O)n2nc(N3CCCC(C(=O)N4CCN(C)CC4)C3)sc2n1` (configuration not stated), with 26.5% (active); and `CCC(C)(C)NC(=O)C(c1ccc(O)cc1)N(C(=O)Cn1nnc2ccccc21)c1ccc(NC(C)=O)cc1` (configuration not stated), with -17.9%; and `COc1ccc(COCCN2CCN(S(=O)(=O)c3ccccc3)CCC2=O)cc1`, with -8.23%. Then `O=C(Cc1ccc(S(=O)(=O)N2CCOCC2)s1)N1CCN(c2ccc(C(F)(F)F)cc2[N+](=O)[O-])CC1`, with 5.21%; and `Cc1ccnc(SC2CC(=O)N(c3ccccc3)C2=O)n1` (configuration not stated), with 16.3%; and `CCn1c(=O)c(=O)[nH]c2c(=O)oc3ccc(S(=O)(=O)Nc4ccc(OC)cc4)cc3c21`, with -7.54%. In the case of `O=C(Cc1ccc([N+](=O)[O-])cc1)Nc1ccc(C(=O)N2CCOCC2)cc1`, the inhibition is -11.3%. As to `CC(=O)c1c(C)[nH]c(C(=O)COC(=O)c2cccc(S(=O)(=O)N(C)c3ccccc3)c2)c1C`, the inhibition is 43.1% (active). Take `CC(C)C(=O)Nc1ccc2c3c(cccc13)CC2`: the inhibition was -5.37%. Take `CCOC1CCCCC1NS(=O)(=O)c1ccc(Cl)cc1` (configuration not stated): the inhibition is 38.7% (active). Then `CC1CCCCN1S(=O)(=O)CCNC(=O)c1ccccc1` (configuration not stated), with 14.2%; and `CC(NC(=S)Nc1ccccc1)C1COc2ccccc2O1` (configuration not stated), with 4.65%. Then `O=C(Nc1ccc(Cl)cc1)OCc1cc(-c2ccccc2)on1`, with 7.62%.

For `COc1ccc(C(=O)N2CCCC(C(=O)c3ccccc3OC)C2)cc1OC` (configuration not stated), the inhibition was 36.9% (active). `COc1ccc(-c2nc(SCC(=O)N3CCOCC3)n[nH]2)cc1`: the inhibition is -11.8%. The same measure for `O=C(CC1Sc2ccccc2NC1=O)NNc1ccc(Cl)c(Cl)c1` (configuration not stated): -13.4%. For the compound `CCn1c(CNC(=O)c2cc(OC)c(OC)c(OC)c2)cc2cc(C)ccc21`, the inhibition was 36.1% (active). For the compound `COc1cc2ccc(C(C)=O)c(O)c2cc1OC`, the inhibition is -2.14%. Turning to `CC(=O)c1cccc(NC(=S)N2CCN(S(C)(=O)=O)CC2)c1`, the inhibition was -7.23%. Then `CCCCC(=O)N1CC2(C)CN(C(=O)CCCC)CC(C)(C1)C2=O`, with -5.12%. For `CCc1nnc(NC(=O)CSc2nc(SC)ns2)s1`, the inhibition is -15.7%.

With `CCOC(=O)C1CN(S(=O)(=O)c2ccc(F)cc2)C1`, the inhibition was 0.12%.

As to `CC(=O)c1cc(C#N)c(SCC(=O)Nc2nccs2)nc1C`, the inhibition is -13.3%. As to `CCCC1(C(=O)OCC)NC(c2ccc(N(C)C)cc2)C2C(=O)N(c3ccc4c(c3)OCCO4)C(=O)C21` (configuration not stated), the inhibition is -5.19%.

For the compound `COCCn1c(Cc2cccn2C)nnc1SCC(=O)Nc1nccs1`, the inhibition is -7.19%. In the case of `Cc1c(-c2ccccc2)cn2c1-c1ccc(C)n1CC2`, the inhibition was 43.4% (active). Regarding `Cc1cc(C)cc(C(=O)N(CCc2ccccc2)C2=CC3CCC(C2)N3C)c1` (configuration not stated), the inhibition was -5.45%. Consider `Cc1ccc(S(=O)(=O)N(Cc2ccc(Cl)cc2)c2ccccc2C(=O)NCc2cccnc2)cc1`, for which the inhibition is 22.6%.

`COc1ccc(C(=O)NC2CC(C)(C)Cc3c2cnn3-c2ccccc2C)o1` (configuration not stated): the inhibition is -6.41%. Take `CCN(CC(=O)NC(C)C)C(=O)CCNC(=O)c1ccc(Cl)cc1`: the inhibition was -14.6%. In the case of `COc1ccc(C(=O)NCCCN2CCOCC2)cc1Br`, the inhibition is 8.25%. The same measure for `CN(Cc1ccc(F)cc1)C(=O)COc1ccc2ccccc2c1`: -15.2%; for `C=CCC1(CC=C)CCCN1C(=O)c1cc(COc2ccc(-n3cncn3)cc2)on1`: 31.3% (active); for `Cc1ccc(SCCN2C(=O)NC(C)(C)C2=O)cc1`: -11.7%. Regarding `Cc1cc(OCC(=O)Nc2c(C)n(C)n(-c3ccccc3)c2=O)ccc1[N+](=O)[O-]`, the inhibition was -14.3%.

Take `O=S(=O)(Nc1ccccc1)c1ccc(NS(=O)(=O)c2cccs2)cc1`: the inhibition is -3.36%. On to `Cc1oc2c(F)c(F)c(F)c(F)c2c1S(=O)(=O)Nc1cccc(C(F)(F)F)c1`, for which the inhibition is 27.9% (active). Take `COC(=O)Cc1c(O)ccn(Cc2cccc(C(F)(F)F)c2)c1=O`: the inhibition was -6.45%.
